Data on eight compounds can be found in PubChem BioAssay (Tox21).

Records with an inconclusive call do not appear. More than one record can exist for a structure, and the calls need not agree. Activity calls are given as the source filed them. Unless noted, the call rests on the fitted dose curve.

Assay [1] in a line: Nuclear factor erythroid 2-related factor 2/antioxidant responsive element (Nrf2/ARE) small molecule agonists: qHTS cell viability counter screen in human keratinocytes (AID 1919968; active means well fitted curve in the direction sought with a large enough effect in the repeat runs; an effect the other way counts as inactive or inconclusive; further: nearly all actives have a fitted effect of over 55% in size; further: potency means the concentration at half of the fitted maximal effect). In outline: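 Stably transfected HaCaT (KeratinoSens), 1,500/well. Test agents in DMSO were applied for 23 h, 37 C/5% CO2. CellTiter-Fluor was incubated 1 h before the fluorescence read.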
(In general: qHTS replaces the single test concentration by a dilution series.)

For assay [2], the target named is KiSS-1 receptor (Homo sapiens) (UniProt Q969F8). Kind of assay: Human kisspeptin (KISS1R) small molecule agonists, calcium flux assay in KISS1R-HEK293 cells (AID 1920064; active means well fitted curve in the direction sought with a large enough effect in the repeat runs; an effect the other way counts as inactive or inconclusive). In outline: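 After overnight (18 h) culture at 37 C/5% CO2, human KISS1R-HEK293 cells received calcium dye for 1 h, then test compound; emission at 540 nm (excitation 480 nm) was tracked for 3 min.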

The nature of assay [3]: G protein-coupled receptor (GPCR) small molecule agonists, calcium flux assay: HEK293 wild type cell line counter screen (AID 1920065). In outline:
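Following 18 h incubation at 37 C/5% CO2, plates got calcium dye for 1 h; compounds, ATP or DMSO were then pinned in and fluorescence followed kinetically (480/540 nm).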
On the technique in general: A change in cytosolic calcium serves as a functional read-out for many receptors and channels.

A short description of assay [4]: p53 small molecule agonists, cell-based qHTS assay with human liver microsomes (AID 1963577).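 Further: p53 response element beta-lactamase reporter cells with liver microsomes plus NADPH.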 In a few lines:
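With metabolic activation: human liver microsomes (0.5 mg/mL final) plus NADPH (0.5 mg/mL final) added alongside compounds to p53RE-bla cells; 16 h 37 C exposure; beta-lactamase read by LiveBLAzer fluorescence.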

A short description of assay [5]: p53 small molecule agonists, cell-based qHTS assay with rat liver microsomes (AID 1963578). In a few lines: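 Metabolic activation by rat liver microsomes and NADPH, each 0.5 mg/mL final, added right after compounds to p53RE-bla reporter cells (4,000/well, plated 5 h earlier). 16 h at 37 C, then LiveBLAzer substrate for 2 h at room temperature in the dark; fluorescence read-out.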

A short description of assay [6]: p53 small molecule agonists, cell-based qHTS assay with human liver microsomes: qHTS cell viability counter screen (AID 1963579). Further: nearly all actives have a fitted effect of over 45% in size. In outline: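 Metabolic activation used human liver microsomes and NADPH, both 0.5 mg/mL final, over 16 hours at 37 C on p53RE-bla cells (4,000/well). Cytotoxicity measured by CellTiter-Glo luminescence, 30 min at room temperature.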
A short description of assay [7]: p53 small molecule agonists, cell-based qHTS assay with rat liver microsomes: qHTS cell viability counter screen (AID 1963580). Further: nearly all actives have a fitted effect of over 45% in size. In a few lines:
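Counter screen for cytotoxicity under metabolic activation: rat liver microsomes and NADPH, 0.5 mg/mL final each, added with compounds to p53RE-bla HCT-116 cells; 16 h at 37 C, then ATP luminescence read.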

Assay [8] is described as follows: p53 small molecule agonists, cell-based qHTS assay: qHTS cell viability counter screen (AID 1963581). Further: nearly all actives have a fitted effect of over 45% in size. Further: potency means the concentration at half of the fitted maximal effect. In outline: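 qHTS counter screen: 16 h compound exposure at 37 C of p53RE-bla HCT-116 cells (4,000 per well, seeded 5 h prior), cell viability by ATP luminescence.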
For assay [9], the target named is 5-hydroxytryptamine receptor 2A (Homo sapiens) (UniProt P28223). The experiment in a line: 5-hydroxytryptamine receptor 2A (HTR2A) small molecule antagonists, cell-based qHTS assay (AID 1963586). Further: nearly all actives have a fitted effect of over 45% in size. In outline: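 CHO cells stably expressing human HTR2A were plated for 18 h at 37 C, then loaded with calcium dye for 1 h. Compounds were preincubated 5 min at room temperature before DOI (4 nM solution) was added. Kinetic fluorescence was read for 3 min.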

Assay [10] shares this target. The experiment in a line: 5-hydroxytryptamine receptor 2A (HTR2A) small molecule agonists, cell-based qHTS assay (AID 1963587). Further: nearly all actives have a fitted effect of over 30% in size. Further: potency means the concentration at half of the fitted maximal effect. In outline:
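HTR2A-CHO cells, plated 18 h at 37 C/5% CO2, dye-loaded 1 h at 37 C; compounds in DMSO added by pin tool (agonist mode). Intracellular calcium flux read as kinetic fluorescence on FDSS over 2 min at 1 s intervals.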

Assay [11] addresses Muscarinic acetylcholine receptor M1 (Homo sapiens) (UniProt P11229). Kind of assay: Cholinergic receptor muscarinic 1 (CHRM1) small molecule antagonists, cell-based qHTS assay (AID 1963588). Further: nearly all actives have a fitted effect of over 40% in size. In a few lines:
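Compounds were tested at 15 concentrations in three independent runs. Dye-loaded CHRM1-CHO cells were exposed 5 min at room temperature before stimulation by acetylcholine added at 50nM. Intracellular calcium was read kinetically on FDSS for 3 min.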

The target is the same in assay [12]. The experiment in a line: Cholinergic receptor muscarinic 1 (CHRM1) small molecule agonists, cell-based qHTS assay (AID 1963589). Further: nearly all actives have a fitted effect of over 35% in size. In outline: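 Kinetic fluorescence (1 s intervals) of calcium-sensitive dye in human M1 CHO cells after compound addition; cells pre-incubated 18 h at 37 C/5% CO2 and dye-loaded 1 h.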
Assay [13] can be described thus: cAMP Responsive Elements (CRE) small molecule agonists, cell-based qHTS assay (AID 1963590). In outline: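 Test agents in DMSO were incubated 3 h at 37 C/5% CO2 with CRE-bla HEK 293T cells seeded 18 h earlier; LiveBLAzer B/G FRET substrate was added and read after 2 h at room temperature.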
The nature of assay [14]: cAMP Responsive Elements (CRE) small molecule antagonists, cell-based qHTS assay (AID 1963591; active means well fitted inhibition curve with a large enough effect in the signal ratio in the repeat runs, not every such curve was filed as active; the % refers to the signal ratio). In outline: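 Reporter line CRE-bla HEK 293T in dialyzed-FBS DMEM; cells preincubated 18 h, treated 3 h with compound plus NKH477 (0.25 uM final); LiveBLAzer FRET, 2 h RT.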
For assay [15], the target named is Beta-2 adrenergic receptor (Homo sapiens) (UniProt P07550). The experiment in a line: Adrenergic beta2 receptor (ADRB2) small molecule antagonists, cell-based qHTS assay (AID 1963592). Further: series mostly up to about 92 µM; nearly all actives have a fitted effect of over 50% in size. In outline:
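Assay format: CHO-ADRB2 cells, 18-20hr seeding at 37C/5% CO2, then compound plus 1nM isoproterenol agonist mix for 0.5hr RT. Homogeneous time-resolved fluorescence cAMP detection after 1hr, expressed as 665/615 nm ratio.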

For assay [16] the target is unchanged. The experiment in a line: Adrenergic beta2 receptor (ADRB2) small molecule agonists, cell-based qHTS assay (AID 1963593).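 Further: CHO cells stably overexpressing human ADRB2.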 In outline: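 CHO cells stably over-expressing ADRB2 were plated overnight at 37C, then dosed with compounds plus a stimulation mix containing 100uM IBMX and 25uM Ro-20-1724 for 0.5hr at room temperature. cAMP was measured by HTRF competition, 1hr.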

Assay [17] has as its target D(2) dopamine receptor (Homo sapiens) (UniProt P14416). The experiment in a line: Dopamine D2 receptor (DRD2) small molecule agonists, cell-based qHTS assay (AID 1963594). Further: nearly all actives have a fitted effect of over 35% in size. In a few lines:
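HEK293 cells stably expressing DRD2 were cultured 24 h at 37 C, then given Ro20-1724 (0.1 mM final) and compounds for 10 min at room temperature. NKH477 (200nM) was then added for 30 min. cAMP was read by HTRF.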

Assay [18] has the same target. The experiment in a line: Dopamine D2 receptor (DRD2) small molecule antagonists, cell-based qHTS assay (AID 1963595; active means well fitted inhibition curve with a large enough effect in the signal ratio in the repeat runs, with a control signal flat; the % refers to the signal ratio). In a few lines:
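Antagonist mode in DRD2-HEK293 cells: after compound addition with 0.1 mM Ro20-1724, cells received quinpirole (12 nM) and NKH477 (200 nM) for 30 min at room temperature; HTRF cAMP read after 1 h detection.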

Assay [19] can be described thus: p53 small molecule agonists, cell-based qHTS assay (AID 1963582; active means well fitted activation curve with a large enough effect in the signal ratio in the repeat runs, not every such curve was filed as active; the % refers to the signal ratio). In outline: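 Measured: fluorescence from cleaved LiveBLAzer substrate. System: p53RE-bla cells, 16 h compound treatment at 37 C, 2 h substrate step at room temperature.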
In assay [20] the target is Gonadotropin-releasing hormone receptor (Homo sapiens) (UniProt P30968). Kind of assay: Human gonadotropin-releasing hormone receptor (GnRHR) small molecule agonists, calcium flux assay in GnRHR-HEK293 cells (AID 1920063). Further: nearly all actives have a fitted effect of over 35% in size. In outline:
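Stable human GnRHR HEK293 line. 18 h plating, then calcium dye for 1 h at 37 C. Agonist-mode compound addition from DMSO stocks; fluorescence monitored 3 min.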

Sequence of 5-hydroxytryptamine receptor 2A (Homo sapiens) (P28223 whole entry, looked up): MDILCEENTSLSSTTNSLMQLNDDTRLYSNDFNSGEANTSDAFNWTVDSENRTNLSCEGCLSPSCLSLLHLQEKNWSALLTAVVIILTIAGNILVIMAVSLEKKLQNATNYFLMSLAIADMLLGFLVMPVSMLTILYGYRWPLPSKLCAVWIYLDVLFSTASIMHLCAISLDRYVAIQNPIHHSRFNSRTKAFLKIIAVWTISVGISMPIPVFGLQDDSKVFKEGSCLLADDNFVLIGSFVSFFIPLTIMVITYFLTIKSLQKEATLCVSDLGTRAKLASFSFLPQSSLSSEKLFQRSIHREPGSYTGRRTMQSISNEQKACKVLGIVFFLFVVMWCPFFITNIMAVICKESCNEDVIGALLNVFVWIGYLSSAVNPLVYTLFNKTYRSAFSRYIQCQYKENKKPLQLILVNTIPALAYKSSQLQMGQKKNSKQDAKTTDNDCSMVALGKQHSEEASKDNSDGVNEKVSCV
Sequence of D(2) dopamine receptor (Homo sapiens) (P14416 whole entry, looked up): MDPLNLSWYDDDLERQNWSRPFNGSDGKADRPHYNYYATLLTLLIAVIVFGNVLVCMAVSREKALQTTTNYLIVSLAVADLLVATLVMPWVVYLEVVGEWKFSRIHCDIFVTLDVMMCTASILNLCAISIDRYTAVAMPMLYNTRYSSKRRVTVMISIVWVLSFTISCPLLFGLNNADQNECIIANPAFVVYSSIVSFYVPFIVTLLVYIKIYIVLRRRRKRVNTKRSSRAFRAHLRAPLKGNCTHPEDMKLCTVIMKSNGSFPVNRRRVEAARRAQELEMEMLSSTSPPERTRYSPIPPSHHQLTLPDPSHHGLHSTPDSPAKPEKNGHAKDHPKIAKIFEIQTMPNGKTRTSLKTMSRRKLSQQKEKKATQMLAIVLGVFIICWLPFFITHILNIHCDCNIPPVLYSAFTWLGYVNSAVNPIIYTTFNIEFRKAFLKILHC
Sequence of KiSS-1 receptor (Homo sapiens) (Q969F8 whole entry, looked up): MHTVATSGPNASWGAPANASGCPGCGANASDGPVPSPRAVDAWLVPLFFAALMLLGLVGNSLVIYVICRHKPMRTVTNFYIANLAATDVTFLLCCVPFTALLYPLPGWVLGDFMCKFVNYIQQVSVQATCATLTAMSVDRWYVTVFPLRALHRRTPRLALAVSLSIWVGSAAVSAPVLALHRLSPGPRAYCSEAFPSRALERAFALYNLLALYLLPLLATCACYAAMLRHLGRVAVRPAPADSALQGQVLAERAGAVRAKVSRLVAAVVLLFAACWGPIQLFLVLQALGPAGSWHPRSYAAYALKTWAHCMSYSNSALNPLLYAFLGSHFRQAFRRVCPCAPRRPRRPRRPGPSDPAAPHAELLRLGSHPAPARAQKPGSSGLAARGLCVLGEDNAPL
Sequence of Gonadotropin-releasing hormone receptor (Homo sapiens) (P30968 whole entry, looked up): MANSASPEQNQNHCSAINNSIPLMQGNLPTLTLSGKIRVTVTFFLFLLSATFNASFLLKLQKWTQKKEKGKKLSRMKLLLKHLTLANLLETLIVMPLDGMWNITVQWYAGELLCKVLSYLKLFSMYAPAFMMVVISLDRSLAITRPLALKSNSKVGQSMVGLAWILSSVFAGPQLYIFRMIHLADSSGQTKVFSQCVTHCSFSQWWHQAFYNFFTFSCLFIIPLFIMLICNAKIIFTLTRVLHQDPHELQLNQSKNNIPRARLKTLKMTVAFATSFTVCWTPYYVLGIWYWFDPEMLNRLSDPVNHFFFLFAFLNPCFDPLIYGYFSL
Sequence of Beta-2 adrenergic receptor (Homo sapiens) (P07550 whole entry, looked up): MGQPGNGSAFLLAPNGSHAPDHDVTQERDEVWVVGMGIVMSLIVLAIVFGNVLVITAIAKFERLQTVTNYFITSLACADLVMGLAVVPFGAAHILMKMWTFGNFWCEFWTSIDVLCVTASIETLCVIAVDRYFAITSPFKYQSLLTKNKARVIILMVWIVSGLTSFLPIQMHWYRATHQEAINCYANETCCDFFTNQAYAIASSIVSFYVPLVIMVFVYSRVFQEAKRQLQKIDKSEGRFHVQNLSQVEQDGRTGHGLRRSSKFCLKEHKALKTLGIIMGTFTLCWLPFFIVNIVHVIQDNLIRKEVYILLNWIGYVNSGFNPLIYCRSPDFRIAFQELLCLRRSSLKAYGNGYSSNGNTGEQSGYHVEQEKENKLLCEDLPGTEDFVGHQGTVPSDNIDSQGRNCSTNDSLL
Sequence of Muscarinic acetylcholine receptor M1 (Homo sapiens) (P11229 whole entry, looked up): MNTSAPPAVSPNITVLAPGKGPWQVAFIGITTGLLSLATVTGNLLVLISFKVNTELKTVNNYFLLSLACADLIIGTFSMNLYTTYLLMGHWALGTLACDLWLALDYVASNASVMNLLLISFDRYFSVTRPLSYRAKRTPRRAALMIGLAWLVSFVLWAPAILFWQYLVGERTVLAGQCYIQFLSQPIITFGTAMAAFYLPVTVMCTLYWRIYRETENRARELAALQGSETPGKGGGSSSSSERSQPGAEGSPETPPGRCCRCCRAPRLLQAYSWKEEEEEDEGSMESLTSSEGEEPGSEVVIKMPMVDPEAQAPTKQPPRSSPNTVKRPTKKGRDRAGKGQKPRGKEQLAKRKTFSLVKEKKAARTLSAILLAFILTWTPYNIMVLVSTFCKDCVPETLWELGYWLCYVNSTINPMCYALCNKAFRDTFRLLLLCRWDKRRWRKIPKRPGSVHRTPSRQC

As for `NC(N)=NC(N)=NCCc1ccccc1`, the Potency entry in assay [1], in [2], in [3], in [4], in [5] and in assay [6] was “inactive” each time. The Potency entry in assay [7], in assay [8], in assay [9], in [10], in assay [11] and in assay [12] was “inactive” in each case. For the same compound, the Potency result in assay [13], in [14], in [15], in [16], in assay [17] and in [18] was “inactive” throughout.

For the compound `C#CC1(O)CC[C@H]2[C@@H]3CCC4=CCCC[C@@H]4[C@H]3CC[C@@]21C` (stereo partly drawn), the Potency in assay [1] was 27.3 µM (active) and inactive; in assay [8], 40.8 µM (active) and inactive; in assay [10], 54.9 µM (active) and inactive. For the same compound, the Potency entry in assay [2], in [4], in assay [5], in [6], in assay [7] and in [19] was “inactive” throughout. Further, the Potency entry in [9], in assay [11], in [12], in assay [13], in assay [14] and in [15] was “inactive” in each case. Further, the Potency entry in assay [16], in [17] and in assay [18] was “inactive” each time.

With `C=CCOC(=O)C(=C)C`, the Potency result in [1], in assay [3], in assay [4], in assay [5], in [6] and in assay [7] was “inactive” throughout. In addition, the Potency result in assay [8], in assay [19], in [9], in assay [10], in [11] and in [12] was “inactive” throughout. Also, the Potency entry in assay [13], in [14], in [16], in assay [17] and in assay [18] was “inactive” in each case.

In the case of `COc1cc(NC(=O)CC(C)=O)c(OC)cc1Cl`, the Potency result in [1], in assay [2], in assay [3], in assay [4], in assay [6] and in [7] was “inactive” throughout. Also, the Potency result in [8], in assay [19], in [9], in [10], in assay [11] and in assay [12] was “inactive” throughout. The Potency entry in assay [15], in [17] and in [18] was “inactive” each time.

For the compound `CCCCCCCCCCCCCCCC(=O)O`, the Potency result in assay [1], in [20], in assay [2], in assay [3], in assay [4] and in [5] was “inactive” each time. Also, the Potency result in assay [6], in assay [7], in assay [8], in assay [19], in [9] and in assay [10] was “inactive” throughout. The Potency result in assay [11], in assay [12], in assay [13], in assay [14], in assay [15] and in [16] was “inactive” throughout. Also, the Potency entry in assay [17] and in assay [18] was “inactive” each time.

Take `COc1c(Cl)c(Cl)c(Cl)c(Cl)c1Cl`: the Potency result in assay [1], in assay [2], in [3], in assay [6], in assay [7] and in assay [8] was “inactive” throughout. Further, the Potency entry in assay [9], in [10], in assay [11], in assay [12], in [13] and in [14] was “inactive” each time. The Potency entry in assay [15], in [17] and in assay [18] was “inactive” in each case.

`C[C@](N)(Cc1ccc(O)c(O)c1)C(=O)O`: the Potency result in assay [1], in assay [2], in [3], in assay [4], in [5] and in assay [6] was “inactive” in each case. Further, the Potency entry in [7], in assay [8], in assay [19], in assay [13], in assay [14] and in assay [15] was “inactive” in each case. The Potency entry in [18] was “inactive”.

Turning to `O=C1CCCC1`, the Potency result in assay [1], in assay [2], in [4], in [5], in [6] and in assay [7] was “inactive” in each case. For the same compound, the Potency result in assay [8], in [19], in assay [9], in assay [10], in [11] and in assay [12] was “inactive” each time. The Potency entry in [13], in assay [14], in assay [15], in [17] and in assay [18] was “inactive” throughout.
